Screening results from PubChem.
D1 agonist = human D1 receptor agonism. P21728. HEK293 T-REx D1 cells, calcium flux, agonist mode. activation, % at 2 µM. 1% of 360,000 active; in the data active = activation above about 30%; also: 0% is about no effect
Target sequence (P21728 whole entry, looked up): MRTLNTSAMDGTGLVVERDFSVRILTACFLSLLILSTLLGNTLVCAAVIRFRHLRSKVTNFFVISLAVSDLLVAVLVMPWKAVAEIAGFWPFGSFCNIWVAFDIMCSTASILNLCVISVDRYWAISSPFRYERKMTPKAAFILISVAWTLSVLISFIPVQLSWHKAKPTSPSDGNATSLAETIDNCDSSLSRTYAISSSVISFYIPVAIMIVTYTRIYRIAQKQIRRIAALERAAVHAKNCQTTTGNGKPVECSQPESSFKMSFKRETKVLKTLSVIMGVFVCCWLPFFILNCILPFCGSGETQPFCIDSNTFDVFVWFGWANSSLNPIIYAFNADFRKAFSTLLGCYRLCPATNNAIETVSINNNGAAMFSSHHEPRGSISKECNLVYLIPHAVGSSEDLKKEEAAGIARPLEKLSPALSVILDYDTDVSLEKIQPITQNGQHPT
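Tetracycline-induced HEK293 TREx D1 cells, force-coupled to calcium signalling, were dye-loaded with a no-wash calcium kit. Compound was pin-added after a 10 s baseline. Fluorescence was read kinetically at 1 cycle/s for 180 s, with calcium rises flagged as agonism.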
DRD3 agonist = D3 dopamine receptor (human) agonism | D3R DiscoveRx beta-arrestin cells, luminescence, 90 min | max activation, % | 0.58% of 410,000 active | AID 652048; in the data active = max activation above about 30%; also: 0% is about no effect
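Agonist-mode cell screen: cells plated at 1500/well and incubated overnight at 37 °C, then exposed to library compounds for 90 min at 37 °C. Detection reagent was added for 30–60 min at room temperature, and luminescence was read.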
DRD3 antagonist = blocks the human D3 dopamine receptor; P35462; D3R cells, DiscoveRx beta-arrestin luminescence, antagonist mode; active compounds read low; max response, negative = inhibition, %; 2.5% of 360,000 active; AID 652054; in the data active = max response below about -50%; also: % is scaled to controls: 0 for no effect and ±100 for the full control effect
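Cells plated overnight at 1500 cells/well, then exposed to library compounds with dopamine controls for 90 minutes at 37 degrees C. DiscoveRx reagent added for 30–60 minutes at room temperature; luminescence read, quantitative HTS format.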
D1 antagonist = antagonists of human D1 dopamine receptor. HEK293 TREx D1 cells, calcium flux, dopamine EC80; active compounds read low. activity change, negative = inhibition, % at 10 µM. 3.2% of 360,000 active. AID 504652; in the data active = activity change below about -30%; also: % is scaled to controls: 0 for no effect and ±100 for the full control effect
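Compound effects on dopamine-evoked calcium signalling were measured in tetracycline-induced HEK293 Trex D1 cells. Dopamine at EC80 followed a 180 s compound pre-read, and fluorescence was tracked kinetically for 180 s more.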
D1 PAM = enhances dopamine response at the human D1 receptor; potentiation, % at 10 µM; 0.036% of 360,000 active; HEK293 TREx D1 cells, calcium flux, dopamine EC20 potentiation; AID 504651; P21728; in the data active = potentiation above about 30%; also: 0% is about no effect
An asterisk follows results filed as active; u = inconclusive; x = no result shown; ! = a repeat was not active. A selection: hits, their analogues and other compounds. The true share with any hit is near 6.1%.

SMILES	D1 agonist	DRD3 agonist	DRD3 antagonist	D1 antagonist	D1 PAM
COc1ccc(C(CNC(=O)c2ccc(-c3ccccc3Cl)o2)N2CCCC2)cc1 (stereo not given)	x	-2	-121*	x	x
Nc1nnc(SCC(=O)Nc2nccs2)s1	1	-3	-3	-43*	-5
CC(=O)c1ccc(N2CCN(S(=O)(=O)c3c(C)nc4sc(C)cn4c3=O)CC2)cc1	2	-6	x	-12	0
OCCCCNCc1ccc(OCc2ccccc2Cl)cc1	x	-8	-7	x	x
O=S(=O)(CC(CN1CCCCC1)N1CCCCC1)c1ccc2ccccc2c1 (stereo not given)	-1	-26	-85*	-4	7
CCOC(=O)C1CCCN(C(=O)c2cc(-c3ccc(F)cc3)nc3ccccc23)C1 (stereo not given)	2	29	-8	1	-6
COc1ccccc1C(C)NCC(=O)NCc1ccc(C)cc1 (stereo not given)	2	-36	-58*	18	0
Cc1ccc(CCNC(=O)c2ccc(CSc3nc4ccncc4n3Cc3ccc(F)cc3)cc2)cc1	13	-8	x	10	-5
CCN(CC)C(=O)c1ccc(-c2ccccc2)cc1	1	-1	-22	-2	-10
O=C1C2CCCCN2C(=O)N1CCCCN1CCN(c2cccc(Cl)c2)CC1 (stereo not given)	2	1	-60*	-39*	-22
Oc1ccc(N=Nc2n[nH]c(-c3ccc(Br)cc3)n2)cc1	1	-5	-4	-39*	6
Cn1/c(=N/N=C/c2ccc([N+](=O)[O-])cc2)sc2ccccc21	30*	x	x	3	3
Cc1ccc(S(=O)(=O)N2CCN(C(=O)c3c(C)nn(-c4ccccc4)c3Cl)CC2)cc1	-1	-14	-71*	-16	-1
C=CCC(=O)NC1CC(C)(C)Cc2c1cnn2-c1ccccc1C (stereo not given)	-2	3	20	16	-9
COc1cc(CNCCN2CCOCC2)ccc1OCc1ccc(Cl)cc1	16	-2	26	-6	-2
Cc1ccc(NC(=O)CNC(=O)Cc2cccc3ccccc23)c(O)c1	4	-4	-6	1	-4
CCC/C(=N\NC(=O)c1csc(C)c1C)c1cccs1	2	-10	-51*	6	-14
Cc1cccc(C)c1NC(=O)c1cc2sccc2n1Cc1ccc(F)cc1	11	-8	x	-6	1
COc1ccc(NC(=S)NC2CC3CCC(C2)N3Cc2ccco2)cc1 (stereo not given)	18	-14	-22	-64*	-6
COc1cc(OC)c(OC)cc1CN1CCN(Cc2ccco2)CC1	4	1	7	-33*	1
O=C(OCC(=O)N1CCc2ccccc21)c1ccc([N+](=O)[O-])o1	x	3	-11	x	x
CN(C(=O)C(=O)c1cn(CC(=O)N2CCCC2)c2ccccc12)C1CCCCC1	1	4	6	-10	-6
CCOC(=O)N1CCN(C(=O)CN(Cc2ccc(Cl)cc2)S(=O)(=O)c2ccccc2)CC1	3	2	19	-39*	-1
C=CCn1c(=O)/c(=C/c2ccc(O)cc2)s/c1=C(/C#N)c1nnc2n1CCCCC2	50*	-12	-14	-1	1
Cc1ccccc1CSc1nnc(NC(=O)C2COc3ccccc3O2)s1 (stereo not given)	5	6	-28	-9	-2
O=C(CSc1nnnn1-c1cccc2c1CCCC2)N1CCOCC1	70*	15	8	-8	5
COc1cccc(/C=C2\SC(N3CCC(C)CC3)=NC2=O)c1OC	4	-13	-17	-2	-1
CSc1nnc(N2C(=O)C(O)=C(C(=O)c3ccco3)C2c2cccc(Cl)c2)s1 (stereo not given)	15	-6	u	-7	3
O=C(Cn1cc2c(n1)CCCCC2)N1CCc2ccccc21	-1	0	11	-76*	-6
CC(C)(C)n1nnnc1C(c1cccc(C#N)c1)N1CCC(Cc2ccccc2)CC1 (stereo not given)	4	-9	14	32	-5
